In PubChem BioAssay (NCI):
This is part of a sample that, as a whole, favours compounds with a hit. Of some 83,000 tested, about 20% had one in any assay.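 Cell lines were cultured in 96-well plates, exposed to a single compound concentration, and assessed for percent growth 48 hours later.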 Values without a mark were called inactive. The source made the active and inactive calls. Rule for the calls: active = growth percent below 10; inactive = the rest.

Each compound was assayed on HL-60(TB) leukemia (assay: NCI-60 one-dose screen, 48 h (100 = growth as untreated, 0 = no growth, -100 = all killed)). Conditions: 10 µM unless noted.

SMILES	growth
CC1=C([Se]CC(OC(=O)[C@@H](CO)NC(=O)OC(C)(C)C)C(=O)NCCCCCC(=O)OCc2ccccc2)C(=O)c2ccccc2C1=O (some centres undefined)	-32.9% (active)
Cc1[nH]c(-c2cc(N)ccc2Cl)c2c1C(=O)CCCC2	-14.4% (active)
O=c1[nH]c2cc(Cl)c(Cl)cc2n2cc3ncccc3c12	65.5%
C=C1C(=O)O[C@H]2[C@H]1CC/C(COC(=O)NCc1ccc(Cn3c(=O)sn(-c4ccc(I)cc4)c3=O)cc1)=C\CC[C@@]1(C)O[C@@H]21	-32% (active)
Nc1nc(Nc2ccccc2SSc2ccccc2Nc2nc(N)nc(-c3cccc(Cl)c3)n2)nc(-c2cccc(Cl)c2)n1	99.3%
COc1ccc2c(CCCC(c3ccccc3)c3ccccc3)c3[n+](cc2c1OC)CCc1cc2c(cc1-3)OCO2	-30.9% (active)
Cc1ccc2[nH]c(=S)n(-c3ccc(S(=O)(=O)Nc4ccc(Cl)nn4)cc3)c(=O)c2c1	100%
Nc1c(C(=O)Nc2cccc([N+](=O)[O-])c2)sc2nc3c(cc12)C(O)CCC3 (centres undefined)	9.71% (active)
Oc1ccccc1-c1nc2c3ccccc3c3ccccc3c2o1	88%
Cc1ccccc1Nc1nc2nonc2nc1Nc1cccc(C)c1C	69.8%
Cc1nn2c(-c3nc4cc(Cl)c(Cl)cc4[nH]3)c(-c3ccc(F)cc3)nc2s1	106%
CC(=O)O[C@H]1CC[C@@]2(C)C(=CC[C@@H]3[C@@H]2CC[C@]2(C)C(Cl)=C(c4nc5ccc(Cl)cn5c4NC(C)(C)C)C[C@@H]32)C1	91.9%
O=C(Nc1cccc(Cl)c1)Nc1nccs1	88.7%
COc1ccc(-c2cn(Cc3ccc4c(Br)cc(Br)c(O)c4n3)nn2)cc1	48.6%
O=C(NC1CC1)c1ccc(-c2nc3ccc4[nH]ncc4c3c3c2CCCC3)cc1	28.6%
Cc1cc(C)c2c(c1)N(C)c1ncnc(-n3c(C)nc4cc(C)ccc43)c1CC2C (centres undefined)	1.64% (active)
COc1ccc(-c2nc3ncccn3c2/C=C/C(=O)c2cc(OC)c(OC)c(OC)c2)cc1	1.2% (active)
NC[C@@H]1O[C@H](O[C@@H]2[C@@H](CO)OC(O[C@@H]3[C@@H](O)[C@H](N)C[C@H](N)[C@H]3OC3O[C@H](CN)[C@@H](O)[C@H](O)[C@H]3N)[C@@H]2O)[C@H](N)[C@@H](O)[C@@H]1O (some centres undefined)	94.7%
Nc1c(C(=O)Nc2cccc(Cl)c2)sc2ncc(Br)cc12	108%
C#C[C@@]1(O)[C@@H](CO)O[C@@H](n2ccc3c(N)ncnc32)[C@@H]1O	-25.5% (active)

SMILES	growth
O=C(O)C1CN(c2cccc(Cl)c2)N(c2cccc(Cl)c2)C1=O (centres undefined)	95.3%
O=C1NC(=O)C(c2ccccc2)O1 (centres undefined)	99.5%
CC(=O)Nc1cc(C)ccc1C	100%
C[C@]12CC[C@@H]3c4ccc(OCC(=O)O)cc4CC[C@H]3[C@@H]1CCC2=O	84.7%
O=C(CSc1nnc(-c2ccc(Cl)c(Cl)c2)n1-c1ccccc1)Nc1ccc(C(=O)/C=C/c2ccc(Cl)cc2)cc1	81.8%
O=C(O)CCCC(=O)O	99%
Nc1c(C(=O)Nc2ccccc2)sc2nc3c(cc12)C(=O)CCC3	19.4%
Oc1c(CN2CCOCC2)cc(COCc2ccccc2)c2cccnc12	0.702% (active)
O=C1C=CC(=O)N1C1c2ccccc2-c2ccccc21	77.7%
O=C1C(c2c(O)[nH]c3ncccc23)=Nc2ccccc21	173%
CCCCCCOC(=O)CC1=C(C)/C(=C/c2[nH]c(-c3ccc[nH]3)cc2OC)N=C1C	-42.7% (active)
C=CCN1C(=O)/C(=c2\sc3n(c2=O)C2C(NN=3)N(CC)C(=O)N2CC)c2ccccc21 (centres undefined)	-17.4% (active)
COc1ccc(-c2nc(-c3nc4cc(Cl)c(F)cc4[nH]3)c3ccccn23)cc1	46.4%
COc1ccccc1N(C(C)=O)C1=C(Cl)C(=O)c2ccccc2C1=O	-27.5% (active)
OC[C@H]1OC([S-])[C@H](O)[C@@H](O)[C@@H]1O.[Au+] (some centres undefined)	95.1%
O=C1Nc2ccccc2C12Nc1cc(Cl)ccc1S2 (centres undefined)	71.6%
Clc1ccc(Cn2cc(-c3nc4ccc(Br)nc4n3Cc3ccc(Cl)cc3)c3cccnc32)cc1	94.1%
NC(=O)C(=O)c1ccccc1NC=O	101%
O=C1OC(c2ccccc2)C(O)=C1c1ccccc1 (centres undefined)	101%
